Results on 1 sequence are retold here after article PMC7862700, “An all-to-all approach to the identification of sequence-specific readers for epigenetic DNA modifications on cytosine”.

Assay in all cases: DAPPL (digital affinity profiling via proximity ligation, sequencing); 10 mM Tris-HCl pH 7.5, 50 mM NaCl, 1 mM DTT, 4% glycerol, room temperature, 30 min; GST-TFs on glutathione beads, 16-mer random dsDNA library, 0.1% formaldehyde crosslink after washing; high values mean tight binding
One test addresses T1, FLI1 (Homo sapiens, UniProt Q01543 1-452).
T1 sequence: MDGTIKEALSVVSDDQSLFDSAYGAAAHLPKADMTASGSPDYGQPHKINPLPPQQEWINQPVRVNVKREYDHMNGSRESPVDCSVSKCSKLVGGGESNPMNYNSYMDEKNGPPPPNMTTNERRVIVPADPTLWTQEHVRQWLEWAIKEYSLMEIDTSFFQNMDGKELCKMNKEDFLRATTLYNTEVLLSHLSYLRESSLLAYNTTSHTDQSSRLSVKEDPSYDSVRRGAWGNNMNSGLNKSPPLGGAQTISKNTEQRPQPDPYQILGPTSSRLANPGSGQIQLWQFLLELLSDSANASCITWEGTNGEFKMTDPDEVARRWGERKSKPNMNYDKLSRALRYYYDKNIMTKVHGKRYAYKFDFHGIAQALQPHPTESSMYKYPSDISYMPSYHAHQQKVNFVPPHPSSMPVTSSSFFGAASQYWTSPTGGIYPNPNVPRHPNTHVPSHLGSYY
The conditions noted are these: protein: recombinant; tags: N-terminal GST; dsDNA, one strand shown. The procedure, abridged: (§1)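 Binding signal is each hexamer's read frequency for a factor divided by its frequency in the tag-only sample. The factors were GST-fused human transcription factors from yeast, captured on glutathione beads, DNA-barcoded and pooled with that sample. Pools were incubated with 200 nmole of a random double-stranded 16-mer DNA library in Tris/NaCl/DTT/glycerol buffer at room temperature for 30 min, then washed, crosslinked with 0.1% formaldehyde, proximity-ligated with BsaI/T4 ligase (1 h, 37 °C), PCR-amplified and sequenced on an Illumina NextSeq500.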

For the next test, the target named is T2, ELK1 (Homo sapiens, UniProt P19419 1-428).
T2 sequence: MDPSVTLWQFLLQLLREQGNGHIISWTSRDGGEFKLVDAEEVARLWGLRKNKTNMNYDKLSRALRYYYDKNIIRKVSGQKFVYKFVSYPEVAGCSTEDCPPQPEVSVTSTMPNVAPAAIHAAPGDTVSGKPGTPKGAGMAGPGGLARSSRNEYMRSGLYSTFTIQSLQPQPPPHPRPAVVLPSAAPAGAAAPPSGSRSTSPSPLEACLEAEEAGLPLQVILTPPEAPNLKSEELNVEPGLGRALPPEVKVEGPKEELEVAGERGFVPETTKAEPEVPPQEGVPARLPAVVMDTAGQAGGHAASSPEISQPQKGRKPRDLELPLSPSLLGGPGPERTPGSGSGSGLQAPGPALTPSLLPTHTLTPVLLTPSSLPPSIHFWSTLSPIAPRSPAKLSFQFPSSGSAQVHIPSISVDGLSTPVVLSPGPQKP
The conditions noted are these: protein: recombinant; tags: N-terminal GST; dsDNA, one strand shown. The procedure, abridged: as §1

The target of another test is T3, GABPA (Homo sapiens, UniProt Q06546 1-454).
T3 sequence: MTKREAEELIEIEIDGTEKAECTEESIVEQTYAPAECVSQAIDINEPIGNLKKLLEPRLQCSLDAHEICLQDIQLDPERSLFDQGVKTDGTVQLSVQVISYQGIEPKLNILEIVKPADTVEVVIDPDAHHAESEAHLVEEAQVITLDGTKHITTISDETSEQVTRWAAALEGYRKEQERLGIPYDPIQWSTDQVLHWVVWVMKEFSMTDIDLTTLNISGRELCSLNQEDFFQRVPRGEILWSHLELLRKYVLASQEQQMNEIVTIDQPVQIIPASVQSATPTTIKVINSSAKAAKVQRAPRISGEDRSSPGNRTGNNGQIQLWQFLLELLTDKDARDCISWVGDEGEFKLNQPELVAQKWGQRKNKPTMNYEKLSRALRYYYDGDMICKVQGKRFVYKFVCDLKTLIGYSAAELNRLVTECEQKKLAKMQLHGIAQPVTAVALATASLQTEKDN
The conditions noted are these: protein: recombinant; tags: N-terminal GST; dsDNA, one strand shown. Summed up:
as §1

The target of a further test is T4, ERG (Homo sapiens, UniProt P11308 1-479).
T4 sequence: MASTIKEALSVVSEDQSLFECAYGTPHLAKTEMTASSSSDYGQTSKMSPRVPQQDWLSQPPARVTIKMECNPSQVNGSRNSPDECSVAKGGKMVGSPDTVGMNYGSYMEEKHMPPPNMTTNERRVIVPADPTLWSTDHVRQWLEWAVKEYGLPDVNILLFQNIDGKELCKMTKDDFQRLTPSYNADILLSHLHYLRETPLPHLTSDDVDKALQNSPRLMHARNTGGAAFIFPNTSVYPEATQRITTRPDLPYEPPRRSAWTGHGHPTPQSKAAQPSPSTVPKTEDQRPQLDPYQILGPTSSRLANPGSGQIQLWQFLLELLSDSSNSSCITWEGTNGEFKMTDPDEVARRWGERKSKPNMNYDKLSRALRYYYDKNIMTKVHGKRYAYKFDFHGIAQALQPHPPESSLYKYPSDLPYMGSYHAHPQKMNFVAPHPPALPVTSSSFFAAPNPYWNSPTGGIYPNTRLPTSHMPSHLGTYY
The conditions noted are these: protein: recombinant; tags: N-terminal GST; dsDNA, one strand shown. Summed up: as §1

A further test concerns the target ELF1 (Homo sapiens, UniProt P32519 1-619). The settings on record: protein: recombinant; tags: N-terminal GST; dsDNA, one strand shown. Summed up:
as §1

The next test has as its target T5, EHF (Homo sapiens, UniProt Q9NZC4 1-300).
T5 sequence: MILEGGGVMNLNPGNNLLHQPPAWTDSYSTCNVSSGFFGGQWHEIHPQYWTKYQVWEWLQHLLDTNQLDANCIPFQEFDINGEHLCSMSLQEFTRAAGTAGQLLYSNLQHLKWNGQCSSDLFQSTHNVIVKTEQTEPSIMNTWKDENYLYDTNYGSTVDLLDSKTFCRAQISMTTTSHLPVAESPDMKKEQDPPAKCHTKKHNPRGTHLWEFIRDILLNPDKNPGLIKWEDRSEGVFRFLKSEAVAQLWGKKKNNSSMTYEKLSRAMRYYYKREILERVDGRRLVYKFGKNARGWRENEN
The conditions noted are these: protein: recombinant; tags: N-terminal GST; dsDNA, one strand shown. Summed up: as §1

The target in another test is SPI1 (Homo sapiens, UniProt P17947 1-270). The settings on record: protein: recombinant; tags: N-terminal GST; dsDNA, one strand shown. Summed up:
as §1

A further test addresses SPIB (Homo sapiens, UniProt Q01892 1-262). The conditions noted are these: protein: recombinant; tags: N-terminal GST; dsDNA, one strand shown. The procedure, abridged:
as §1

In another test the target is T6, ELK3 (Homo sapiens, UniProt P41970 1-407).
T6 sequence: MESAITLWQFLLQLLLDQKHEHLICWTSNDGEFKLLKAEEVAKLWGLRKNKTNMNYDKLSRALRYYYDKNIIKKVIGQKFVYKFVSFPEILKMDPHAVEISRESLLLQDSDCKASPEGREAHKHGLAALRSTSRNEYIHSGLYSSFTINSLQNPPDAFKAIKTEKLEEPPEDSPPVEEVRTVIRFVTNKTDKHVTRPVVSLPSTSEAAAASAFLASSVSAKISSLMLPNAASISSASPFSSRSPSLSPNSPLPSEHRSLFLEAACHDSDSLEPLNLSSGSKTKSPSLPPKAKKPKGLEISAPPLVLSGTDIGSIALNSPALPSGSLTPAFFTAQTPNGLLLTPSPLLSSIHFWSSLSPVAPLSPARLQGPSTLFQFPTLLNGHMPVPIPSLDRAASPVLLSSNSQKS
The settings on record: protein: recombinant; tags: N-terminal GST; dsDNA, one strand shown. Summed up: as §1

The next test has as its target T7, FEV (Homo sapiens, UniProt Q99581 1-238).
T7 sequence: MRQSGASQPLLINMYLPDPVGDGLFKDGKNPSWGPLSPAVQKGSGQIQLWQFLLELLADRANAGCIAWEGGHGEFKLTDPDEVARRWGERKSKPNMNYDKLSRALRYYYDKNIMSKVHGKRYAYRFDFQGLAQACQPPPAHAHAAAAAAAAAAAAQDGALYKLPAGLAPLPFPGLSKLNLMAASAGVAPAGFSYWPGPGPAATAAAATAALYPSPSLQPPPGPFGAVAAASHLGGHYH
The conditions noted are these: protein: recombinant; tags: N-terminal GST; dsDNA, one strand shown. Summed up: as §1

The target of the next test is ETV5 (Homo sapiens, UniProt P41161 1-510). The conditions noted are these: protein: recombinant; tags: N-terminal GST; dsDNA, one strand shown. The procedure, abridged:
as §1

The next test has as its target HSF1 (Homo sapiens, UniProt Q00613 1-529). The conditions noted are these: protein: recombinant; tags: N-terminal GST; chain copies: 3; dsDNA, one strand shown. The procedure, abridged: as §1
The next test has as its target T8, SPIC (Homo sapiens, UniProt Q8N5J4 1-248).
T8 sequence: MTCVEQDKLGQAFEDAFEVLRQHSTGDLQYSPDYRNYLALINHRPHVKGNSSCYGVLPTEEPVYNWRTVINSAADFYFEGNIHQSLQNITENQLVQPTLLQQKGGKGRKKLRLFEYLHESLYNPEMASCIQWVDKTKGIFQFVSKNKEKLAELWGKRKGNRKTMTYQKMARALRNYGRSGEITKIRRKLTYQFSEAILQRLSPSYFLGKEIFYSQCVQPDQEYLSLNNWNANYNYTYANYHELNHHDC
The conditions noted are these: protein: recombinant; tags: N-terminal GST; dsDNA, one strand shown. The procedure, abridged: as §1

In a further test the target is ELF4 (Homo sapiens, UniProt Q99607 1-663). The settings on record: protein: recombinant; tags: N-terminal GST; dsDNA, one strand shown. Summed up: as §1
Chain of ELF4 (Q99607 whole entry): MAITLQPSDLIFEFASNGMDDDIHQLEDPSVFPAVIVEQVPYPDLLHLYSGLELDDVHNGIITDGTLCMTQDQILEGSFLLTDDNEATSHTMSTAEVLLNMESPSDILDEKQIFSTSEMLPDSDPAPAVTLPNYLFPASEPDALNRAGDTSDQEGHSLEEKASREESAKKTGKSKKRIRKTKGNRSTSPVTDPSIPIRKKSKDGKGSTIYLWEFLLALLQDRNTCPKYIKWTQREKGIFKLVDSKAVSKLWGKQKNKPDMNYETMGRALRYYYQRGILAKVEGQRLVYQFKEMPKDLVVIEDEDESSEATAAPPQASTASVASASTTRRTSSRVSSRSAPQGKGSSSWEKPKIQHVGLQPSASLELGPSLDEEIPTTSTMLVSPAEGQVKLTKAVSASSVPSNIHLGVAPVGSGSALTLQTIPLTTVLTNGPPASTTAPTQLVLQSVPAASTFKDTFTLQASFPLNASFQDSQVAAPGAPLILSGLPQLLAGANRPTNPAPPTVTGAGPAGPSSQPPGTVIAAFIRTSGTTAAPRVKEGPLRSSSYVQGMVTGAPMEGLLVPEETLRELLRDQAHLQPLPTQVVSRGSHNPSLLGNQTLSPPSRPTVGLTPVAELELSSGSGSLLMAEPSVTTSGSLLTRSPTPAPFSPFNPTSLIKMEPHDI
A further test addresses T9, ELK4 (Homo sapiens, UniProt P28324-2 1-405).
T9 sequence: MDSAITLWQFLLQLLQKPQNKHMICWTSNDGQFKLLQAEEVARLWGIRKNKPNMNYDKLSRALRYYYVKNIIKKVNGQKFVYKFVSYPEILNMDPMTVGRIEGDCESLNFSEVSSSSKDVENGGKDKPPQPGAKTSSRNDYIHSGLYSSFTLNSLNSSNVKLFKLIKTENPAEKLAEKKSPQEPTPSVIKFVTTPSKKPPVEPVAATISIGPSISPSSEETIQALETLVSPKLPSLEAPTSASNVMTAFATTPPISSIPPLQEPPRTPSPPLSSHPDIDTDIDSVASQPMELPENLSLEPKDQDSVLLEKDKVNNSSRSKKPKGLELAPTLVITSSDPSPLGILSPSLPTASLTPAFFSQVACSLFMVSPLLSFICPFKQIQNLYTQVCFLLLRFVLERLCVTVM
The settings on record: protein: recombinant; tags: N-terminal GST; dsDNA, one strand shown. Summed up:
as §1

Another test deals with T10, ETV2 (Homo sapiens, UniProt O00321 1-342).
T10 sequence: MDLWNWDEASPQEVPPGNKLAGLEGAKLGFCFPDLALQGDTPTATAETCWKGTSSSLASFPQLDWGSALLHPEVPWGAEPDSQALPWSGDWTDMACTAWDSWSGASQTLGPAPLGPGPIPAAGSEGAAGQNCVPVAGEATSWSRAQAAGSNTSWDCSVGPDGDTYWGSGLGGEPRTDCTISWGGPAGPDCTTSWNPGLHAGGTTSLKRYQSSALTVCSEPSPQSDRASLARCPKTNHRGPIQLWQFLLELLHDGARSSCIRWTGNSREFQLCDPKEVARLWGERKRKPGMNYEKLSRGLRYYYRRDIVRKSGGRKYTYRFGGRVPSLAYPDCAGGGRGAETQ
The settings on record: protein: recombinant; tags: N-terminal GST; dsDNA, one strand shown. The procedure, abridged:
as §1

A further test concerns the target T11, ELF3 (Homo sapiens, UniProt P78545 1-371).
T11 sequence: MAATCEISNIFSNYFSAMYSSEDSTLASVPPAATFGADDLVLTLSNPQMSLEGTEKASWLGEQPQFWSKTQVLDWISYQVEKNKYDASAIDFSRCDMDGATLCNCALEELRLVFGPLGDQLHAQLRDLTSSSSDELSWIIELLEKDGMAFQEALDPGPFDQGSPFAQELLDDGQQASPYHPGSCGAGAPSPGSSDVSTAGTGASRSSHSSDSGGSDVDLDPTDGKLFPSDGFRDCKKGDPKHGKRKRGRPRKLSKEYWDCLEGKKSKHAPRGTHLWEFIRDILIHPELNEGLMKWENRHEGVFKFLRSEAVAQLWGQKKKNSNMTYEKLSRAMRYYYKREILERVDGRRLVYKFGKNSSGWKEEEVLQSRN
The conditions noted are these: protein: recombinant; tags: N-terminal GST; dsDNA, one strand shown. The procedure, abridged:
as §1

In another test the target is CRX (Homo sapiens, UniProt O43186 1-299). The conditions noted are these: protein: recombinant; tags: N-terminal GST; dsDNA, one strand shown. Summed up: as §1
Chain of CRX (O43186 whole entry): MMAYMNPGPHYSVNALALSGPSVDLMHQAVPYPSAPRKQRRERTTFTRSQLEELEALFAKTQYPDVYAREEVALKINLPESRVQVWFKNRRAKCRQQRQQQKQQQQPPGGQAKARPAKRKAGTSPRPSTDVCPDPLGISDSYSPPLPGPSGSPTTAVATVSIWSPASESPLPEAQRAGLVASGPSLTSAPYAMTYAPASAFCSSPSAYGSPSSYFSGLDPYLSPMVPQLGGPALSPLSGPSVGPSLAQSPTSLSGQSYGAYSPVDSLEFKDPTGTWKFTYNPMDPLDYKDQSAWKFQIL
For another test, the target named is ETV1 (Homo sapiens, UniProt P50549 1-477). The settings on record: protein: recombinant; tags: N-terminal GST; dsDNA, one strand shown. Summed up: as §1
Chain of ETV1 (P50549 whole entry): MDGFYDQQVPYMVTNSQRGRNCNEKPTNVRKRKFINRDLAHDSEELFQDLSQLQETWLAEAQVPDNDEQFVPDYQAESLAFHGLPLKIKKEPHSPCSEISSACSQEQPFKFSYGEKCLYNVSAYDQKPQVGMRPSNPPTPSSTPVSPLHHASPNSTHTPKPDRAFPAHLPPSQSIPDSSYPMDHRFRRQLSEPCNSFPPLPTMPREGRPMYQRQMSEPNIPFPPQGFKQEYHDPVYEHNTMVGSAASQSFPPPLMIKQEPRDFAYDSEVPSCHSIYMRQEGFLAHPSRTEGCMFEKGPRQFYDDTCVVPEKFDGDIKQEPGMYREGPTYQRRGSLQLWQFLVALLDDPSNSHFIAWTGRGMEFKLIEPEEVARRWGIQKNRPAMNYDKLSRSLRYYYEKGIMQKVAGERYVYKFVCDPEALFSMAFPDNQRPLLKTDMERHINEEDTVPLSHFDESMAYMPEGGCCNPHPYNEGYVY

Chain of ELF1 (P32519 whole entry): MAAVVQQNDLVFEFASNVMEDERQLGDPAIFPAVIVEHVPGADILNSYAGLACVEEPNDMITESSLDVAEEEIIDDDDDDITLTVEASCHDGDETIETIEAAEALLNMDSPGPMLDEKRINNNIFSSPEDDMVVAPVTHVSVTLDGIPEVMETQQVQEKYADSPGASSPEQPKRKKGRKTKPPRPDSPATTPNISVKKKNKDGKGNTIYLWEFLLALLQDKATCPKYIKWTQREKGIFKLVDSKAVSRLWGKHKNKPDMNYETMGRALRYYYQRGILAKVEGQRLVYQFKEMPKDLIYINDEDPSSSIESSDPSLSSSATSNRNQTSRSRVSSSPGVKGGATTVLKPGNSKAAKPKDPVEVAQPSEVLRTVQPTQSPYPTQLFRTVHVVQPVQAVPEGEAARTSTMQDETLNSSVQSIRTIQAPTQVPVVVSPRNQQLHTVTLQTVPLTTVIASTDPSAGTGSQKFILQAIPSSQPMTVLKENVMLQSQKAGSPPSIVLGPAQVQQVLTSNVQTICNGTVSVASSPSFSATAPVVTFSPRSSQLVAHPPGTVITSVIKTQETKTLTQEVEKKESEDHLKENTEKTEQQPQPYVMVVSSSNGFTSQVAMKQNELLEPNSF
Chain of HSF1 (Q00613 whole entry): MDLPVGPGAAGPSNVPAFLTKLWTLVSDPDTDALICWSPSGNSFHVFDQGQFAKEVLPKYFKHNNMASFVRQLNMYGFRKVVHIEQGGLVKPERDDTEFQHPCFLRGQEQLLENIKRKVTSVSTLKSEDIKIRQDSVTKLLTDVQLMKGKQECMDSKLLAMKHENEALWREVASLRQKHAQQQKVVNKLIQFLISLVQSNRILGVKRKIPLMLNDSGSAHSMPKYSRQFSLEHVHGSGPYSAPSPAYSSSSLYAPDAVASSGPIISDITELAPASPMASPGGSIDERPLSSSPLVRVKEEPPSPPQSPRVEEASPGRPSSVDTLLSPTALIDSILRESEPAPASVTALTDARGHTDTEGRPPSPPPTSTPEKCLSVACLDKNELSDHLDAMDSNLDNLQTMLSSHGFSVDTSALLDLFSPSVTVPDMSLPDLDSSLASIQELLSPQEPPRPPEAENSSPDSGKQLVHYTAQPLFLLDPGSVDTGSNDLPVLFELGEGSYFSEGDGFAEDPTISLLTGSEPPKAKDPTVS
Chain of ETV5 (P41161 whole entry): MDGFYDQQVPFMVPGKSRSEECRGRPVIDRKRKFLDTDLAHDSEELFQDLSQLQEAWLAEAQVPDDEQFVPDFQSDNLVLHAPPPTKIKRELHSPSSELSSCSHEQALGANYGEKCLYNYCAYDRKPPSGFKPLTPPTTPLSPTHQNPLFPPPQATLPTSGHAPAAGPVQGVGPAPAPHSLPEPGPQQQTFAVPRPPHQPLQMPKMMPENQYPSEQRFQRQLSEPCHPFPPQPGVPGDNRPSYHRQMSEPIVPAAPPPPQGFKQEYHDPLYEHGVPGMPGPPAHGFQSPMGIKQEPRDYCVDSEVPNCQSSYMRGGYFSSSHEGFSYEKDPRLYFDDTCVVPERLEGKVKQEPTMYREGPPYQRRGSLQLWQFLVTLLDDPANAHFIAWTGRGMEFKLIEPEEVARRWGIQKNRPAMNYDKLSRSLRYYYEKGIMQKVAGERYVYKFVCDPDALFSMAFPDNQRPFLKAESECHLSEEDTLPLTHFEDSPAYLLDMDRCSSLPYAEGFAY
Chain of SPIB (Q01892 whole entry): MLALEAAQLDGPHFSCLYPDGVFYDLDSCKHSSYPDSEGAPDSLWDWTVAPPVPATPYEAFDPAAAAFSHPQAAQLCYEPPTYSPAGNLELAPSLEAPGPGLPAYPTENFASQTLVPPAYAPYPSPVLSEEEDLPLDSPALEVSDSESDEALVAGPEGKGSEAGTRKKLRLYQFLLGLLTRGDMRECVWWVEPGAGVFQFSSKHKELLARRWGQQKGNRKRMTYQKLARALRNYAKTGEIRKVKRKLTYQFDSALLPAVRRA

In the case of CTCCGC, the binding signal with FLI1 was 1.51 fold enrichment (6-mer frequency, TF over GST control); in the test with ELK1 it was 1.63 fold enrichment (6-mer frequency, TF over GST control); with GABPA, 1.58 fold enrichment (6-mer frequency, TF over GST control); with ERG, 1.38 fold enrichment (6-mer frequency, TF over GST control); with ELF1, 1.56 fold enrichment (6-mer frequency, TF over GST control); in the test with EHF, 1.37 fold enrichment (6-mer frequency, TF over GST control). Also, the binding signal is 1.56 fold enrichment (6-mer frequency, TF over GST control) with SPI1; 1.37 fold enrichment (6-mer frequency, TF over GST control) in the test with SPIB; 1.5 fold enrichment (6-mer frequency, TF over GST control) with ELK3; 1.43 fold enrichment (6-mer frequency, TF over GST control) with FEV; 1.52 fold enrichment (6-mer frequency, TF over GST control) with ETV5; 1.15 fold enrichment (6-mer frequency, TF over GST control) in the test with HSF1. In addition, the binding signal with SPIC was 1.51 fold enrichment (6-mer frequency, TF over GST control); with ELF4, 1.67 fold enrichment (6-mer frequency, TF over GST control); with ELK4, 1.39 fold enrichment (6-mer frequency, TF over GST control); with ETV2, 1.57 fold enrichment (6-mer frequency, TF over GST control); with ELF3, 1.38 fold enrichment (6-mer frequency, TF over GST control); in the test with CRX, 1.3 fold enrichment (6-mer frequency, TF over GST control). Further, the binding signal in the test with ETV1 was 1.56 fold enrichment (6-mer frequency, TF over GST control).
